Hits are enriched below; roughly 1.8% of the tested compounds scored in any of these assays.
MEX-5 binding: C. elegans MEX-5 TCR-2 RNA binding activity; activity score (negative = inhibition of binding), % at 10 µM; Q9XUB2; MEX-5/FITC-TCR2 RNA binding, fluorescence polarization; hits give low values; AID 1832; 300,000 tested, 0.38% active;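 active = inhibition past about -25% in most replicates, and total fluorescence under double the plate's negative control median, limit read from the data; inconclusive = replicates evenly split on the limit, or fluorescence at least double controls; inactive = too little inhibition in most replicates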;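 also: 0% = DMSO and -100% = 5 µM competing unlabeled TCR2 RNA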
eIF4H inh: inhibitors of RNA binding by human eIF4H | eIF4H fluorescence polarization binding assay | inhibition, % at 35 µM | 290,000 tested, 0.94% active;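 also: calls also rest on retests at 20 µM and on dose response follow-up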
EBV gp42 block: EBV gp42 inhibition; Fluorescence polarization binding assay, mP read-out; inhibition, % (tested at 21.74 µM); 220,000 tested, 0.42% active; Q1HVG2; in the data active = inhibition above about 50%
Target sequence (Q1HVG2 whole entry, looked up): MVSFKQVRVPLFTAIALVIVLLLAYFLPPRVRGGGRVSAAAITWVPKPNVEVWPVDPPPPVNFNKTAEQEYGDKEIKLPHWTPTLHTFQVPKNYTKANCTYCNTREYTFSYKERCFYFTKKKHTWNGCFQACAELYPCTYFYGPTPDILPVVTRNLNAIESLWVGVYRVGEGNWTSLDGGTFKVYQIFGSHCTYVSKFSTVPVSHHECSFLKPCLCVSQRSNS
MLLE-PAM2 inh: inhibitors of microRNA-mediated deadenylation, human PABP1 MLLE binding. inhibition, % at 20 µM. 360,000 tested, 0.36% active. AID 588489. P11940. GST-MLLE / FITC-PAM2 fluorescence polarization; in the data active = inhibition above about 35%, passing the limit was not always enough;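 also: plate controls were DMSO wells with GST-MLLE for no effect and wells lacking GST-MLLE protein for full effect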
PABP polyA inh: blocks human PABP binding to poly(A) RNA. AID 2014. fluorescence polarization. 290,000 tested, 1% active. calls only at 35 µM;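 also: calls also rest on retests at 20 µM and on dose response follow-up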
* marks the source's active call; other numbers are inactive results; i = inactive; u = inconclusive; x = no result given; + = active, no number. Unless noted, no rule for the calls is given here.

SMILES	MEX-5 binding	eIF4H inh	EBV gp42 block	MLLE-PAM2 inh	PABP polyA inh
Cc1cc(C(F)(F)F)c2c(N)c(C(=O)Nc3cc(C)on3)sc2n1	u	59*	18	24	+
O=C(CSc1n[nH]c(-c2ccccc2Br)n1)NCCN1C(=O)CSC1=O	1	+	-23	-2	i
Cc1ccc2ccc(C3C(=O)c4ccccc4C3=O)nc2c1	-41*	x	x	11	x
Cc1ccc(N=Cc2sc(O)c3ccccc23)cc1	-1	u	-36	-42	i
CC(C)CNc1ncnc2c1ncn2[C@H]1CN(C2CCCC2)C[C@@H](CO)O1	x	x	x	-8	x
O=C(/C=C/c1ccc(OCCCF)cc1)Nc1ccnc(-c2cccnc2)n1	-51*	102*	-29	-63	+
Cc1ccc2c(c1)C(=O)CCN2	-1	5	3	21	i
COc1ccc(NC(=O)c2cc(C3CCCCN3C(=O)CCCc3ccccc3)on2)c(C)c1 (stereo not drawn)	x	x	x	-5	x
Cc1ccc(S(=O)(=O)OCC(=O)Nc2ccc(C(=O)O)c(O)c2)cc1	x	x	x	44*	x
CCOc1ccc(CN(C)CC(=O)Nc2ccc3c(c2)CCC3)cc1OC	0	76*	-10	1	i
Cc1ccc(S(=O)(=O)Nc2nc3ccccc3nc2N2CCOCC2)cc1	x	x	x	-8	x
CC(C)=C[C@H]1C[C@H](C)[C@H]2CC[C@H](C)c3c(O[C@@H]4O[C@@H](C)[C@@H](O)[C@@H](O)[C@@H]4O)c(O)c(C)c1c32	x	x	x	-15	x
CS(=O)(=O)NCCSc1cc(C(F)(F)F)nc2ccccc12	1	64*	-10	0	+
CCNC(=O)C1(C)CCCN(C(=O)c2ccccc2Br)C1 (stereo not drawn)	x	x	x	-2	x
O=C(COC(=O)c1c2c(nc3ccccc13)/C(=C/c1ccco1)CC2)NC1CCCC1	0	104	83*	-20	i
COc1ccccc1N(C)S(=O)(=O)c1ccc(C(=O)N(C)Cc2cccc(F)c2)cc1	x	x	x	-3	x
CC1=CC(=O)Nc2ncccc2O1	x	x	x	12	x
COC(=O)C1=C(C)N(Cc2ccccc2)C(=NCc2ccc(OC)cc2)N[C@H]1c1ccccc1	x	x	x	-117	x
CCOCCCn1c(=N)c(C(N)=S)cc2c(=O)n3cccc(C)c3nc21	-2	87*	-19	15	+
COc1ccc(-n2c(O)c(/C=N/NS(=O)(=O)c3cc(C)ccc3C)c3ccccc3c2=O)cc1OC	-31*	4	-19	i	i
Cc1ccc([C@H]2C[C@@H](n3cc(COC(=O)c4ccccc4)nn3)[C@H](O)CN2C(=O)C2CCCCC2)cc1	x	x	x	4	x
Cc1ccccc1N=Cc1cccc(O)c1O	0	u	19	-2	i
Cc1c2ccccc2nc2c(F)c(N(C)C)c(F)c(F)c12	-5	24	197*	150	i
O=c1c2cc(N3CCOCC3)ccc2[nH]c(=S)n1Cc1ccco1	-2	91*	-8	5	+
COc1ccc(/C=C(\C#N)C(=O)Nc2cccc3ncccc23)cc1OC	-5	4	1	-23	i
SMILES	MEX-5 binding	eIF4H inh	EBV gp42 block	MLLE-PAM2 inh	PABP polyA inh
O=C(O)c1csc(-n2nc(-c3ccccc3)cc2C(F)(F)F)n1	-2	11	-7	2	i
Cc1ccc(/C=C2/Sc3ccc(C(=O)N4CCN(C)CC4)cc3NC2=O)cc1	-12	88	x	46*	+
CCOC(=O)c1ccc(NC(=O)c2ncn3c2C(=O)N[C@H](C)C3)cc1	x	x	x	-4	x
COCCNC(=O)C1CCCN(C(=O)COCc2ccccc2)CC1 (stereo not drawn)	x	x	x	-6	x
COC(=O)/C=C1\C(=O)N(c2nc3ccccc3s2)C(=S)N1c1ccc(F)cc1	-30*	31	-25	-34	i
COc1ccccc1/C=C/C=c1\sc2nc(=O)c(Cc3ccccc3)nn2c1=O	2	65*	-15	-23	+
Cc1c(C(=O)NCC(c2ccco2)N2CCCC2)sc2ccccc12 (stereo not drawn)	x	x	x	-10	x
Cc1ccc(NC(=O)CN2C(=O)S/C(=C/c3ccc(O)c([N+](=O)[O-])c3)C2=O)cc1C	x	68	65*	-2	i
Nc1cccc2cnccc12	x	88*	-5	1	i
CCCCCCN1C[C@@H](O)[C@H](n2cc(COC(=O)c3ccccc3)nn2)C[C@@H]1c1ccc(C)cc1	x	x	x	9	x
Cc1ccc(C(=O)NC(=S)Nc2cccc(-c3nc4ccccc4s3)c2)cc1	-2	10	4	41*	i
COc1cccc(/C=N/NC(=O)CCc2n[nH]c(=O)[nH]c2=O)c1O	-1	7	-12	-2	i
CCOc1ccc(NC(=S)NC(=O)/C=C/c2ccc(C)cc2)c([N+](=O)[O-])c1	-3	-5	-9	2	i
Cc1ccc(S(=O)(=O)N2CCCCC2)cc1NC(=O)c1ccc(=O)[nH]c1	x	x	x	-7	x
COCCNC(=S)N/N=C(\C)c1ccccc1O	1	6	5	44*	i
CCOc1ccc(N(CC(=O)Nc2c(C)cc(C)cc2C)C2=NC3CS(=O)(=O)CC3S2)cc1 (stereo not drawn)	x	x	x	8	x
O=C(O)CCc1cc(I)c(Oc2ccc(O)c(I)c2)c(I)c1	-1	65*	-11	x	+
Cc1ccc2nc3c(cc(C#N)c(=O)n3-c3nccs3)c(=O)n2c1	-7	98*	10	2	+
CCCN1CCN(S(=O)(=O)c2cn(C)nc2C)CC1	-22	69	x	36	+
O=c1[nH]c2cc3ccccc3cc2nc1C(F)(F)F	-11	38	28	41*	i
CC(=O)OCCCNc1cc(SCc2ccco2)c2nonc2c1[N+](=O)[O-]	-4	94	-4	34	i
O=C(CSc1nc2ccccc2n1CCc1ccccc1)N1CCOCC1	x	-5	-23	-7	i
CCN(CC)c1ccc(/C=C(\C#N)C(=O)c2ccc(Br)cc2)cc1	-16	u	+	i	i
Cc1ccccc1OCCC(=O)Nc1ccc(S(=O)(=O)N2CCCC2)cc1	x	x	x	11	x
C=CCOc1cccn2c(N(C=O)Cc3ccc(OC)cc3)c(CC)nc12	x	x	x	-3	x
CCc1nc2ccc(C(=O)Nc3cccc(NS(C)(=O)=O)c3)cn2c1N(C)CCN1CCOCC1	x	x	x	6	x
CC1(OC(=O)CCc2ccccc2)C(=O)C=C2C=C(c3ccc(C#N)cc3)N(C3CCCCC3)C=C2C1=O (stereo not drawn)	-3	52	14	6	+
Cc1ccc(-c2nc3c(c(=O)[nH]c(=O)n3Cc3ccccc3)n2C)o1	x	88*	10	3	+
Cc1ccccc1NC(=O)CN1C(=O)S/C(=C\c2ccc(-c3cc(C(=O)O)ccc3C)o2)C1=O	-54*	u	-68	-10	u

From PubChem
